Test results reported in PubChem BioAssay (NCI).
The panel holds about 83,000 compounds, 20% with a hit somewhere; the sample as a whole holds those more often.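 Single-dose data. Exposure time 48 hours. Values below 10 considered active.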 Calls of active or inactive are those of the source.

Test system: CCRF-CEM leukemia
Assay: NCI-60 one-dose screen, 48 h (100 = growth as untreated, 0 = no growth, -100 = all killed)
Details: 10 µM unless noted

SMILES	growth
COc1ccc(Sc2ccc3[nH]c(=O)nc(N)c3c2)cc1	95.3% (inactive)
CCN1C(=O)C2(Nc3ccccc3S2)c2cc(C)ccc21 (centres undefined)	9.42% (active)
CCOC(=O)c1cn2c3c(cc(F)cc3c1=O)C(CC)c1ccccc1C2 (centres undefined)	74.9% (inactive)
Cc1nn(CC(=O)O)c2c1C(=O)CC(C)(C)C2	99.6% (inactive)
O=C1/C(=C/c2ccc(Oc3ccccc3)cc2)N=C(c2ccccc2)N1CCc1cccs1	79.1% (inactive)
COc1cccc(C2C3=C(COC3=O)N(CCO)c3cc4c(cc32)OCO4)c1 (centres undefined)	21.3% (inactive)
COc1ccc2c(c1)c(=O)oc1c(C)c(OCC(C)=O)ccc12	99.7% (inactive)
CC1=C(C/C=C(\C)CCC[C@H](C)CCC[C@H](C)CCCC(C)C)C(=O)c2ccccc2C1=O	102% (inactive)
O=S(=O)(OCCO)c1ccccc1	61.8% (inactive)
COc1ccc(-c2nc3sccn3c2/C=C/C(=O)c2cc(OC)c(OC)c(OC)c2)cc1OC	21.6% (inactive)
Cc1nc(NN)c([N+](=O)[O-])c(NN)n1	-28.1% (active)
COc1cc(/C=C2\C(=O)N(c3c(Cl)cccc3Cl)c3ccccc32)cc(OC)c1O	17.6% (inactive)
COc1cc(C2C3=C(COC3=O)N(CCO)c3cc4c(cc32)OCO4)cc(OC)c1O (centres undefined)	28.6% (inactive)
COc1ccccc1CNCCCCCCCCCCCCN1C(=O)c2ccc3c4c(ccc(c24)C1=O)C(=O)N(CCCCCCCCCCCCNCc1ccccc1OC)C3=O	50.4% (inactive)
CCCCCCCCCCCCCCCC[N+]1(C)CCOCC1	-42.1% (active)
Cn1cc(C(=O)NCCC(=N)N)cc1NC(=O)CN=C(N)N	100% (inactive)
Nc1cccc2c(=S)c3ccccc3[nH]c12	100% (inactive)
CCN1CCN(c2nc3ccccc3c3c(=O)c4cc(F)ccc4sc23)CC1	68.5% (inactive)
Cc1ccc(N(CSc2ccc(Cl)cc2)CSc2ccc(Cl)cc2)cc1	-7.51% (active)

SMILES	growth
O=C1C(Cl)=C(NCCCN2CCOCC2)C(=O)c2ccccc21	90.9% (inactive)
O=[N+]([O-])c1ccc(O)c2ncccc12	25.5% (inactive)
O=C(Nc1ccccc1)Oc1cccc2cccnc12	7.23% (active)
Cc1ccc(C)c2c1sc1nc3nc4sc5ccccc5n4c(=N)c3c(=O)n12	81.1% (inactive)
O=C(c1ccccc1)C(Br)C(Br)c1cccc([N+](=O)[O-])c1 (centres undefined)	-15.7% (active)
COc1cc(/C=C2\C(=O)Nc3ccccc32)cc(OC)c1O	26.7% (inactive)
O=c1ccc2ccccc2o1	87.4% (inactive)
Cc1nc(-c2ccccc2)cc2c(O)c(C(=O)N/N=C/Cc3ccccc3)[nH]c(=O)c12	92.4% (inactive)
CN1CCc2cccc3c2C1Cc1ccc(O)c(O)c1-3 (centres undefined)	37.9% (inactive)
COc1cccc(C2C3=C(COC3=O)N(CCO)c3cc4c(cc32)CCC4)c1 (centres undefined)	20.9% (inactive)
COc1cc(CNCCCN2C(=O)c3ccc4c5c(ccc(c35)C2=O)C(=O)N(CCCNCc2cc(OC)c(OC)c(OC)c2)C4=O)cc(OC)c1OC	0.649% (active)
O=C1C=CC(=O)N1CCCCCCCCCCN1C(=O)C=CC1=O	16.5% (inactive)
CCCCC/C=C\C/C=C/CCCCCCCCNC(=O)Nc1ccc([N+](=O)[O-])cc1	31.4% (inactive)
Clc1ccc(C2=NN(c3ccccc3)[C@H](c3cn(-c4ccccc4)nc3-c3ccccc3)C2)cc1	116% (inactive)
OB(O)c1ccccc1	100% (inactive)
COc1cccc2c(=O)c3c(sc12)c(NCCN(C)C)nc1ccccc13	20.9% (inactive)
O=C(N/N=C/c1ccc(F)cc1)c1[nH]c2ccc(I)cc2c1-c1ccccc1	39.2% (inactive)
COc1ccc(-c2nc3sc(C)cn3c2/C=C/C(=O)c2cc(OC)c(OC)c(OC)c2)cc1	37.4% (inactive)

Test system: MOLT-4 leukemia
Assay: as above
Details: 10 µM unless noted

SMILES	growth
COc1ccc(Sc2ccc3[nH]c(=O)nc(N)c3c2)cc1	97.7% (inactive)
CCN1C(=O)C2(Nc3ccccc3S2)c2cc(C)ccc21 (centres undefined)	100% (inactive)
CCOC(=O)c1cn2c3c(cc(F)cc3c1=O)C(CC)c1ccccc1C2 (centres undefined)	65.6% (inactive)
Cc1nn(CC(=O)O)c2c1C(=O)CC(C)(C)C2	81.1% (inactive)
O=C1/C(=C/c2ccc(Oc3ccccc3)cc2)N=C(c2ccccc2)N1CCc1cccs1	62.8% (inactive)
COc1cccc(C2C3=C(COC3=O)N(CCO)c3cc4c(cc32)OCO4)c1 (centres undefined)	27.1% (inactive)
COc1ccc2c(c1)c(=O)oc1c(C)c(OCC(C)=O)ccc12	92.9% (inactive)
CC1=C(C/C=C(\C)CCC[C@H](C)CCC[C@H](C)CCCC(C)C)C(=O)c2ccccc2C1=O	101% (inactive)
COc1ccc(-c2nc3sccn3c2/C=C/C(=O)c2cc(OC)c(OC)c(OC)c2)cc1OC	31.4% (inactive)
Cc1nc(NN)c([N+](=O)[O-])c(NN)n1	89.6% (inactive)
COc1cc(/C=C2\C(=O)N(c3c(Cl)cccc3Cl)c3ccccc32)cc(OC)c1O	0.985% (active)
COc1cc(C2C3=C(COC3=O)N(CCO)c3cc4c(cc32)OCO4)cc(OC)c1O (centres undefined)	47.6% (inactive)
COc1ccccc1CNCCCCCCCCCCCCN1C(=O)c2ccc3c4c(ccc(c24)C1=O)C(=O)N(CCCCCCCCCCCCNCc1ccccc1OC)C3=O	64.6% (inactive)
Cn1cc(C(=O)NCCC(=N)N)cc1NC(=O)CN=C(N)N	103% (inactive)
Nc1cccc2c(=S)c3ccccc3[nH]c12	104% (inactive)
CCN1CCN(c2nc3ccccc3c3c(=O)c4cc(F)ccc4sc23)CC1	27.9% (inactive)

SMILES	growth
Cc1ccc(N(CSc2ccc(Cl)cc2)CSc2ccc(Cl)cc2)cc1	-16.3% (active)
O=C1C(Cl)=C(NCCCN2CCOCC2)C(=O)c2ccccc21	88.4% (inactive)
O=[N+]([O-])c1ccc(O)c2ncccc12	33.4% (inactive)
O=C(Nc1ccccc1)Oc1cccc2cccnc12	55.3% (inactive)
Cc1ccc(C)c2c1sc1nc3nc4sc5ccccc5n4c(=N)c3c(=O)n12	104% (inactive)
O=C(c1ccccc1)C(Br)C(Br)c1cccc([N+](=O)[O-])c1 (centres undefined)	3.67% (active)
COc1cc(/C=C2\C(=O)Nc3ccccc32)cc(OC)c1O	0.624% (active)
Cc1nc(-c2ccccc2)cc2c(O)c(C(=O)N/N=C/Cc3ccccc3)[nH]c(=O)c12	90.5% (inactive)
COc1cccc(C2C3=C(COC3=O)N(CCO)c3cc4c(cc32)CCC4)c1 (centres undefined)	24.3% (inactive)
O=C1C=CC(=O)N1CCCCCCCCCCN1C(=O)C=CC1=O	18.3% (inactive)
CCCCC/C=C\C/C=C/CCCCCCCCNC(=O)Nc1ccc([N+](=O)[O-])cc1	43.2% (inactive)
Clc1ccc(C2=NN(c3ccccc3)[C@H](c3cn(-c4ccccc4)nc3-c3ccccc3)C2)cc1	93.6% (inactive)
OB(O)c1ccccc1	96.9% (inactive)
COc1cccc2c(=O)c3c(sc12)c(NCCN(C)C)nc1ccccc13	-14.6% (active)
O=C(N/N=C/c1ccc(F)cc1)c1[nH]c2ccc(I)cc2c1-c1ccccc1	72.5% (inactive)
COc1ccc(-c2nc3sc(C)cn3c2/C=C/C(=O)c2cc(OC)c(OC)c(OC)c2)cc1	12.2% (inactive)
